Source: the supplement of paper PMC12350171
Structures can show the parent of a compound that is named as a salt. Values without a mark were called inactive.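 How the source made its calls: active = AUC significantly below DMSO controls by Student t-fit with adjusted P under 0.01; inactive = not significantly reduced.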

System: Haemophilus parainfluenzae
Assay: growth AUC normalised to DMSO control (fraction of control); higher = less growth inhibition, active = hit call of the paper
Conditions: 20 µM
How it was run: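 For the AUC endpoint, growth curves were integrated by the trapezoidal rule up to the exponential-to-stationary transition and normalised to DMSO controls on the same plate. The curves came from OD578 readings taken hourly for 24 h, in three biological replicates. Pathogens had been passaged anaerobically twice and inoculated at an OD578 of 0.01 into pre-reduced mGAM plates carrying 20 μM compound and 1% DMSO, sealed with breathable membranes. Medium for Haemophilus parainfluenzae also contained hemin and NAD.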

Compound | growth AUC normalised to DMSO control
CCCc1cc(=O)[nH]c(=S)[nH]1 [Propylthiouracil] | 0.991
CC1CCc2cc(F)cc3c(=O)c(C(=O)O)cn1c23 (stereo not given) [Flumequine] | 0.066 (active)
CCN(CC)C(=O)Nc1ccc(OCC(O)CNC(C)(C)C)c(C(C)=O)c1 (stereo not given) [Celiprolol hydrochloride] | 0.991
CC(=O)Oc1ccccc1C(=O)O [Acetylsalicylic acid] | 1.08
NS(=O)(=O)c1cc2c(cc1Cl)NC(C(Cl)Cl)NS2(=O)=O (stereo not given) [Trichlormethiazide] | 1.01
OCCN1CCN(CCCN2c3ccccc3Sc3ccc(Cl)cc32)CC1 [Perphenazine] | 0.924
C[N+]1(CCCCC[N+]2(C)CCCC2)CCCC1 [Pentolinium bitartrate] | 0.96
CCN1CCN(C(=O)N[C@@H](C(=O)N[C@@H]2C(=O)N3[C@@H]2SC(C)(C)[C@@H]3C(=O)O)c2ccccc2)C(=O)C1=O [Piperacillin sodium salt] | 0.0495 (active)
CC(=O)c1ccc(S(=O)(=O)NC(=O)NC2CCCCC2)cc1 [Acetohexamide] | 0.971
C#C[C@]1(O)CC[C@H]2[C@@H]3[C@H](C)CC4=C(CCC(=O)C4)[C@H]3CC[C@@]21C [Tibolone] | 0.966
